These results are taken from PubChem BioAssay.

Experiment [1] concerns XIP peptide (Xip251-270) binding. Put plainly: small-molecule binders of XIP peptide, primary screen, biochemical, small-molecule microarray, fluorescence 635/667 nm, 0.1 µg/mL protein (AID 1182). The note with it: fluorescent protein binding, 635 nm, higher = more signal, called active from +8 up or from −8 down.
Experiment [2] concerns XIP peptide (Xip251-270). Put plainly: small-molecule binders of XIP peptide, primary screen, biochemical, small-molecule microarray, fluorescence 635/667 nm, 0.5 µg/mL protein (AID 1183). The note with it: small-molecule microarray binding, fluorescence 635 nm; higher = more signal.
The nature of experiment [3]: Plasmodium falciparum growth inhibition, primary screen, strain 3D7, DAPI fluorescence, 100 nL (AID 1184).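 Note: parasites grown inside human red blood cells in medium with human serum.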 To be noted: P. falciparum 3D7 growth, 3 d, higher = more signal.
In experiment [4] the target is Homeobox protein Hox-A13 (Mus musculus) (UniProt Q62424). Briefly: inhibitors of HoxA13-DNA binding, primary screen, biochemical, fluorescence polarization, labeled oligonucleotide (AID 1185). The note with it: 15 min, higher = more signal, called active from +8 up or from −8 down. (In general: Fluorescence polarisation rises when a labelled molecule tumbles more slowly, as on binding a larger partner.)

The nature of experiment [5]: inhibitors of hydroxyurea-induced Chk1 phosphorylation, primary screen, imaging, HeLa, phospho-Chk1 antibody, percent positive cells (AID 1186). The note with it: hydroxyurea-induced phospho-Chk1 immunofluorescence imaging, higher = more signal.
A short description of experiment [6]: inhibitors of hydroxyurea-induced Chk1 phosphorylation, primary screen, imaging, HeLa, phospho-Chk1 nuclear intensity (AID 1187). To be noted: hydroxyurea-induced phospho-Chk1 immunofluorescence imaging, higher = more signal.

The source made the active and inactive calls. Unless noted, the rule behind the calls is not given here.

Sequence of Homeobox protein Hox-A13 (Mus musculus) (Q62424 whole entry, looked up): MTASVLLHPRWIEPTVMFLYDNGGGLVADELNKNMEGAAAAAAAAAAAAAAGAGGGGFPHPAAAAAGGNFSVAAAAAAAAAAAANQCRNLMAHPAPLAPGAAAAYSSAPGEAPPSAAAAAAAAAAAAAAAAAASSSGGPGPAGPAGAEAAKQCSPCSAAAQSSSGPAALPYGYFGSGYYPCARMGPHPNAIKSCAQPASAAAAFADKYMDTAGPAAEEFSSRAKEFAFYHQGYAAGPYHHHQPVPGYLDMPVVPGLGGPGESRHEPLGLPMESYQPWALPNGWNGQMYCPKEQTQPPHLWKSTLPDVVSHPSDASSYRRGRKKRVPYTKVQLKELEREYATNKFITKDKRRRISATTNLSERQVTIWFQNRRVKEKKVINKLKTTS

In the case of `Cc1ccc(S[C@]2(C(=O)NCCN3CCOCC3)CC(=O)N(Cc3ccccc3C(F)(F)F)[C@@H]2c2ccc(CO)cc2I)cc1`, the composite z-score is 0.109 (inactive) in experiment [1] and 0.895 in experiment [2]. Besides, the z-score in experiment [3] was -0.701; in experiment [4], -3.32 (inactive); in experiment [5] it was 0.354 (inactive); in experiment [6], 0.873 (inactive).
Take `Cc1ccc(S[C@]2(C(=O)O)CC(=O)N(Cc3ccccc3Cl)[C@@H]2c2ccc(CO)cc2)cc1`: the composite z-score in experiment [1] is 0.084 (inactive); in experiment [2] it was -0.0477. Moreover, the z-score is -1.34 in experiment [3], -2.09 (inactive) in experiment [4], -0.181 (inactive) in experiment [5] and -0.207 (inactive) in experiment [6].
On to `O=C1OCC=C[C@H]2OC34C=CCN(c5ccc(Cl)cc5)C(=O)[C@H]3N(CCCCCO)C(=O)[C@@H]4[C@@H]12` (stereo partly specified), for which the figures for the composite z-score in experiment [1] and in experiment [2] were -0.0492 (inactive) and -0.192, respectively. For the same compound, the z-score was -0.826 in experiment [3], -3.66 (inactive) in experiment [4], -0.11 (inactive) in experiment [5] and -0.281 (inactive) in experiment [6].
In the case of `O=c1cccc(-c2ccc(C(F)(F)F)cc2)o1`, the figures for the composite z-score in experiment [1] and in experiment [2] were 0.338 (inactive) and -0.256, respectively. In addition, the z-score was 1.39 in experiment [3], -1.7 (inactive) in experiment [4], 0.264 (inactive) in experiment [5] and 0.197 (inactive) in experiment [6].
In the case of `O=C1OCCC=C[C@H]2OC34C=CCN(c5ccc(Cl)cc5)C(=O)[C@H]3N(CCCCCO)C(=O)[C@@H]4C12` (stereo partly specified), the composite z-score in experiment [1] is 0.445 (inactive); in experiment [2] it was -0.342. For the same compound, the z-score in experiment [3] is 0.684; in experiment [4], -5.82 (inactive); in experiment [5] it was 0.578 (inactive); in experiment [6] it was 0.434 (inactive).
With `CN(C)CCCCNC(=O)[C@H]1C[C@H]2C(=O)N3CCC[C@H]3C(=O)N2[C@H]1c1ccc(O)cc1`, the composite z-score in experiment [1] is -0.301 (inactive); in experiment [2] it was 0.538. Moreover, the z-score in experiment [3] is -1.25; in experiment [4], -0.12 (inactive); in experiment [5] it was 0.331 (inactive); in experiment [6], 0.513 (inactive).
As to `C=C(/C(=C/C[C@@H](OC(=O)c1ccncc1)c1ccc(OCCO)cc1)c1cc(C(=O)OC)ccc1OC)C(C)C`, the composite z-score in experiment [1] was 0.281 (inactive); in experiment [2], 0.309. Further, the z-score in experiment [3] is -2.78; in experiment [4], -3.5 (inactive); in experiment [5] it was -0.899 (inactive); in experiment [6], -0.125 (inactive).
Regarding `CO[C@H]1O[C@H](CO)[C@@H](OC(=O)c2ccc(Br)cc2)[C@@H]2OC(=O)[C@@H](Cc3ccc4ccccc4c3)C/C=C/C[C@H](Cc3ccc4ccccc4c3)C(=O)O[C@@H]12`, the composite z-score in experiment [1] was 1.08 (inactive); in experiment [2], 0.266. Besides, the z-score in experiment [3] is -0.0936; in experiment [4], -5.67 (inactive); in experiment [5] it was -0.555 (inactive); in experiment [6] it was -0.449 (inactive).
With `CCC[C@@H]1C[C@@]1(CCC)[C@@H](NP(=O)(c1ccccc1)c1ccccc1)c1ccc(Cl)cc1`, the composite z-score in experiment [1] was 0.337 (inactive); in experiment [2], -0.53. The z-score in experiment [3] was -0.908; in experiment [4], -1.08 (inactive); in experiment [5] it was 0.946 (inactive); in experiment [6], 0.551 (inactive).
For the compound `CC(CO)N1C(=O)[C@@H]2C3C(=O)OCCC/C=C\[C@H]3OC23C=CCN(Cn2nnc4ccccc42)C(=O)[C@@H]13` (stereo partly specified), the composite z-score is -0.584 (inactive) in experiment [1] and 0.475 in experiment [2]. Also, the z-score is 0.357 in experiment [3], -2.97 (inactive) in experiment [4], -0.235 (inactive) in experiment [5] and 0.103 (inactive) in experiment [6].
Consider `CC(C)NC(=O)[C@@]1(C)c2ccccc2C(=O)N(C(C)C)[C@H]1c1ccc(CO)cc1`, for which the composite z-score was 3.06 (inactive) in experiment [1] and 0.884 in experiment [2]. Further, the z-score in experiment [3] was -0.568; in experiment [4], -2.26 (inactive); in experiment [5], 0.244 (inactive); in experiment [6], 0.246 (inactive).
As to `O=C1O[C@@H](c2ccccc2)[C@@H](c2ccccc2)N2[C@@H](c3ccc(O)cc3)[C@]3(C(=O)Nc4ccc(C#CCCO)cc43)[C@@H](C(=O)Nc3nc4ccccc4s3)[C@H]12`, the composite z-score in experiment [1] is 0.336 (inactive); in experiment [2] it was 0.732. The z-score was 0.204 in experiment [3], -0.524 (inactive) in experiment [4], 0.151 (inactive) in experiment [5] and 0.283 (inactive) in experiment [6].
As for `CC(C)(C)OC(=O)CC[C@]1(C(=O)N2CCOCC2)N=C(c2ccc(OCCCO)cc2)O[C@H]1c1ccccc1`, the composite z-score in experiment [1] was -0.0263 (inactive); in experiment [2] it was 0.689. Further, the z-score was -0.29 in experiment [3], -5.96 (inactive) in experiment [4], -0.443 (inactive) in experiment [5] and -0.494 (inactive) in experiment [6].
Turning to `[N-]=[N+]=NCc1ccccc1C[C@@]1(C(=O)NCCN2CCOCC2)N=C(c2ccc(OCCCO)cc2)O[C@@H]1c1ccccc1N=[N+]=[N-]`, the composite z-score is 1.51 (inactive) in experiment [1] and 0.767 in experiment [2]. The z-score in experiment [3] is -2.75; in experiment [4], -2.44 (inactive); in experiment [5], -0.402 (inactive); in experiment [6], -0.753 (inactive).
`O=C1c2ccccc2[C@](Cc2ccccc2I)(C(=O)NCCN2CCOCC2)[C@H](c2ccc(CO)cc2)N1Cc1ccccc1`: the composite z-score in experiment [1] was 0.198 (inactive); in experiment [2], 0.67. Moreover, the z-score in experiment [3] was -0.74; in experiment [4] it was -5.76 (inactive); in experiment [5] it was -0.0525 (inactive); in experiment [6], -0.321 (inactive).
Take `C=C(C(=O)CC[C@H](OC(=O)c1cccnc1)c1cccc(OCCO)c1)C(C)C`: the composite z-score in experiment [1] is 0.24 (inactive); in experiment [2] it was 0.183. The z-score is -2.09 in experiment [3], -3.82 (inactive) in experiment [4], -0.556 (inactive) in experiment [5] and -0.453 (inactive) in experiment [6].
